Data from PubChem BioAssay (NCATS).
Results filed as inconclusive are left out. Calls of active or inactive are those of the source. Calls come from the whole dose curve.

Biological target: Vitamin D3 receptor (Homo sapiens) (UniProt P11473)
Experiment: qHTS assay for small molecule agonists of vitamin D receptor signaling (AID 588543)
Conditions: HEK293T VDR-UAS-bla, beta-lactamase ratio, 16 h; series mostly up to 76.8 µM
From the text: NIH Chemical Genomics Center [NCGC]
U.S. Environmental Protection Agency [EPA]
National Institutes of Environmental Health Sciences [NIEHS]
National Toxicology Program [NTP]
The Vitamin D receptor (VDR) is a member of nuclear hormone receptor superfamily and it plays a critical role in calcium homeostasis and bone metabolism. It plays a role in inducing cell differentiation, inhibiting cell growth and in thrombogenicity. So, VDR that mediates these effects represents a pharmacological target in prevention and treatment of hyperproliferative malignancies, such as cancer and psoriasis, cardiovascular, immunological, inflammatory and renal diseases etc.
NCGC Assay Protocol Summary
Using a beta-lactamase reporter-gene under control of Vitamin D receptor (VDR) response element, a cell-based assay [GeneBLAzer (VDR -UAS-bla assay developed by Invitrogen] was used to measure VDR ligands signaling. GeneBLAzer VDR -UAS-bla HEK293T cells were used with assay medium containing 2% charcoal-stripped FBS. The assay was performed in clear bottom black Greiner 1536-well plates. 1-alpha,25-Dihydroxy vitaminD3 was used as a positive control in the screen. Library compounds were measured for their ability to stimulate the reporter gene activity. Compounds were screened in a titration series in 1536-well format. The fluorescence intensity (405 nm excitation, 460/530 nm emission) was measured using an EnVision plate reader. Data was normalized relative to 1-alpha,25-Dihydroxy vitaminD3 control (50 nM, 100%) and DMSO only wells (basal, 0%). Concentration-response titration points for each compound were fitted to the Hill equation yielding concentrations of half-maximal stimulation (EC50) and maximal response (efficacy) values.
qHTS protocol for VDR beta-lactamase assay in agonist mode
[Step] [Parameter] [Value] [Description]
1. Reagent; 6 uL; 2000 cells/well
2. Incubation; 37 C for 5 hrs
4. Controls (1-alpha,25-Dihydroxy vitaminD3); 23 nL,
- Final concentrations of 50 nM and 15 nM in two columns
5. Incubation; 37 C for 16 hrs
6. Detection reagent; 1 uL of CCF4-dye
7. Incubation; RT for 2 hrs
8. Detection; Fluorescence; Envision plate reader

Sequence of Vitamin D3 receptor (Homo sapiens) (P11473 whole entry, looked up): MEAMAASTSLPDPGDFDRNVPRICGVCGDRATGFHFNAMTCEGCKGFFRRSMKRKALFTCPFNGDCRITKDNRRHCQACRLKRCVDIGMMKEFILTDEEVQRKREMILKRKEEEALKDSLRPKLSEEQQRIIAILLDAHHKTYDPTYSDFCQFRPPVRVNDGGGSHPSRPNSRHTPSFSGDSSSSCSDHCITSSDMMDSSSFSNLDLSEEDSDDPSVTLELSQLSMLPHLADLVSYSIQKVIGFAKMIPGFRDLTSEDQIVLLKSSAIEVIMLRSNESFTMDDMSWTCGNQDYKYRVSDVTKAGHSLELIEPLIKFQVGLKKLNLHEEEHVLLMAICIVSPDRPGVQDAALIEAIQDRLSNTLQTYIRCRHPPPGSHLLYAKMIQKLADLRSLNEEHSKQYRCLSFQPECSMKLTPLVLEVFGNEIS

Compound | outcome
OC(CCl)CCl | inactive
O=c1[nH][nH]c(=O)c2cc([N+](=O)[O-])ccc12 | inactive
CC(=O)Nc1cccc(N)c1 | inactive
COc1cccc2sc(N)nc12 | inactive
O=C1CCC(=O)O1 | inactive
CC(C)(C)OC=O | inactive
CC(C)=CCl | inactive
CNC(=O)c1ccccc1 | inactive
Cc1ccccc1C(=O)O | inactive
CCCCOCCOCCSC#N | inactive
CC(=O)OC(C)=O | inactive
CC(=O)c1ccccc1[N+](=O)[O-] | inactive
Cc1ccccc1Br | inactive
Cc1cccc(C)c1[N+](=O)[O-] | inactive
CCCC(Cl)CCCC(Cl)CCC(Cl)CCC(Cl)CCC(Cl)CCCC(Cl)CCC (stereo not given) | inactive
CC(=O)OC(C)C | inactive
Cc1ccccc1C#N | inactive
CCOCC(=O)O | inactive
CC/C(C)=N/O | inactive
CC1(N)CCC(C(C)(C)N)CC1 (stereo not given) | inactive

Compound | outcome
O=P(O)(OCc1ccccc1)OCc1ccccc1 | inactive
CC(C)CCOC(=O)/C=C/c1ccccc1 | inactive
O=C(Cl)c1c(Cl)cccc1Cl | inactive
N#CCc1ccccc1[N+](=O)[O-] | inactive
Cc1cc(C)cc([N+](=O)[O-])c1 | inactive
Cc1cccc(C)c1O | inactive
CCCCCCCCCCCCOCC1CO1 (stereo not given) | inactive
Cc1cccc2ccccc12 | inactive
Cc1ccc2oc(=O)ccc2c1 | inactive
c1ccc2c(c1)Oc1ccccc1S2 | inactive
Cc1cccc(C)c1 | inactive
O=C(O)/C=C/C(=O)O | inactive
O=C(O)CNC(=O)c1ccc([N+](=O)[O-])cc1 | inactive
C1CCOC1 | inactive
COc1ccc(N)c(C)c1 | inactive
CSCCC=O | inactive
O=CNc1ccccc1 | inactive
O=[N+]([O-])c1ccc(CCO)cc1 | inactive
CC(C)=CCC/C(C)=C/C=O | inactive
C(=C/c1ccccc1)/c1ccccc1 | inactive
